Results filed as inconclusive are left out. Activity calls are given as the source filed them. Rule for the calls, unless noted: active = hit-call score of the fitted dose curve at least 0.9, where 1 is the maximum; inconclusive = response in the unintended direction; inactive = score below 0.9.
Target: human Peroxisome Proliferator-activated Receptor alpha (PPARa), PPARA (gene 5465) (UniProt Q07869)
Assay: ATG_PPARa_TRANS: Attagene TRANS-FACTORIAL HepG2 Assay for human Peroxisome Proliferator-activated Receptor alpha (PPARa) (AID 2283001)
Details: not given
In short: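 HepG2 cells transiently transfected with multiplexed GAL4-UAS reporters driven by exogenous chimeric NR-Gal4 proteins; reporter mRNA measured after 24 h dosing. Read-out by RT-PCR, 6-FAM labelling, HpaI digestion and capillary electrophoresis; gain of signal versus DMSO.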

Chain of human Peroxisome Proliferator-activated Receptor alpha (PPARa), PPARA (gene 5465) (Q07869 whole entry, looked up): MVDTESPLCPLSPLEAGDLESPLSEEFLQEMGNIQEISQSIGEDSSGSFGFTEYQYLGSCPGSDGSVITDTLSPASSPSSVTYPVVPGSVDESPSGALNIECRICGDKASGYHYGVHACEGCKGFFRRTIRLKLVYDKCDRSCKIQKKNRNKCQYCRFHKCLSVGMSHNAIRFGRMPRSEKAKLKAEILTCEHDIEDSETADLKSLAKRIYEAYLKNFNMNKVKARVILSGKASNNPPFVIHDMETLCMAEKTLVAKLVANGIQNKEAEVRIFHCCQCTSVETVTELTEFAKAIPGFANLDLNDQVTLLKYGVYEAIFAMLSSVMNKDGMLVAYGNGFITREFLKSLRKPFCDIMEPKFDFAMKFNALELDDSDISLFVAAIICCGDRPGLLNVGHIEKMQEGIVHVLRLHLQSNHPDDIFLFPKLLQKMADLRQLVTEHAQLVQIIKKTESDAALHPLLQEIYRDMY

Structure (SMILES)	outcome
CCCCN(CCCC)N=O	inactive
N#C/C=C/c1ccccc1	inactive
Oc1ccccc1Br	inactive
O=NN1CCCC1	inactive
CCOC(=O)c1ccccc1N	inactive
Cn1[nH]nnc1=S	inactive
CC1=C(C(=O)Nc2ccccc2)S(=O)(=O)CCO1	inactive
N#Cc1cc([N+](=O)[O-])ccc1N	inactive
CCCCOCC1CO1 (stereo unspecified)	inactive
Cc1ccc([N+](=O)[O-])cc1C	inactive
Cc1ccc(C(=O)Cl)cc1	inactive
CCN(CC)c1ccccc1	inactive
Oc1ccc(I)cc1	inactive
CC(=O)c1ccc(-c2ccccc2)cc1	inactive
CCOC(=O)c1ccccc1C(=O)OCC	inactive
CC(C)Nc1ccc(Nc2ccccc2)cc1	inactive
C/C(=N\NC(=O)Nc1cc(F)cc(F)c1)c1ncccc1C(=O)O	inactive
CC(=O)CCc1ccc2c(c1)OCO2	inactive

Target: human Peroxisome Proliferator-activated Receptor delta (PPARd), PPARD (gene 5467) (UniProt Q03181)
Sequence (Q03181 whole entry, looked up): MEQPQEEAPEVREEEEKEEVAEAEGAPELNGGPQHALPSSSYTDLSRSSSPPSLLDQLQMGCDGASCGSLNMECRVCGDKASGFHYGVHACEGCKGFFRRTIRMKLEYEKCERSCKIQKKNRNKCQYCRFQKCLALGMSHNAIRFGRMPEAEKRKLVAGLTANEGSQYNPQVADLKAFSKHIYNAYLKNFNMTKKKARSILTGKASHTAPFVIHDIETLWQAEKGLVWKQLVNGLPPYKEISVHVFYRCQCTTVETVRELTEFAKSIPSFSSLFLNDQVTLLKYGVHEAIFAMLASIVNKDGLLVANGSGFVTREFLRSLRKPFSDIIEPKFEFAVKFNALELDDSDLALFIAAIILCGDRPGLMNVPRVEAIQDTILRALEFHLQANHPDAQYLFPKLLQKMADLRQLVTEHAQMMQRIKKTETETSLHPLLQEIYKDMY
Assay: ATG_PPARd_TRANS: Attagene TRANS-FACTORIAL HepG2 Assay for human Peroxisome Proliferator-activated Receptor delta (PPARd) (AID 2283002)
Details: not given
In short: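 Read-out: reporter mRNA induction, quantified by fluorescent RT-PCR products resolved by capillary electrophoresis. Human HepG2 liver cells carried transiently transfected Gal4-UAS reporter constructs with chimeric NR-Gal4 fusions. Cells were dosed for 24 h; DMSO served as baseline.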

Structure (SMILES)	outcome
CCN(CC)C1CCCCC1	inactive
N#C/C=C/c1ccccc1	inactive
CC(O)C#N (stereo unspecified)	inactive
CNC(=O)Oc1ccc(N(C)C)c(C)c1	inactive
COC(N)=O	inactive
O=NN1CCCC1	inactive
CC1(C)CN=C(NN=C(/C=C/c2ccc(C(F)(F)F)cc2)/C=C/c2ccc(C(F)(F)F)cc2)NC1	inactive
O=C(CBr)OCc1ccccc1	inactive
CC1=C(C(=O)Nc2ccccc2)S(=O)(=O)CCO1	inactive
CCCCN(CC)C(=O)SCCC	inactive
O=S(=O)(c1ccc(O)cc1)c1ccc(O)cc1	inactive
CCCCOCC1CO1 (stereo unspecified)	inactive
OCC(F)(F)OC(F)(F)C(F)(F)OC(F)(F)CO	inactive
CO/N=C(/C(=O)OC)c1ccccc1COc1ccccc1C	inactive
O=[N+]([O-])c1cc(Cl)ccc1Cl	inactive
Oc1ccc(I)cc1	inactive
CC(=O)c1ccc(-c2ccccc2)cc1	inactive
CC(=O)CCc1ccc2c(c1)OCO2	inactive
FC(F)(F)c1ccc(Cl)cc1	inactive
NNC(N)=S	inactive

Read-out: Intercellular Adhesion Molecule 1 (ICAM1), ICAM1 (gene 3383)
Assay: BSK_3C_ICAM1: BioMAP Diversity Plus: 3C Assay for Intercellular Adhesion Molecule 1 (ICAM1) Biomarker Activity (AID 2283003; active = hit-call score of the fitted dose curve at least 0.9, where 1 is the maximum; inactive = score below 0.9)
Details: primary human endothelial cells (HUVEC); actives raise or lower the signal
In short: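 HUVEC primary cells stimulated under 3C conditions; ICAM1 measured by ELISA 24 h after compound dosing. Curves fitted bidirectionally against the DMSO baseline. Overt cytotoxicity checked by SRB staining of parallel cultures.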

Structure (SMILES)	outcome	AC50
CCCCN(CCCC)N=O	inactive	
N#Cc1cc([N+](=O)[O-])ccc1N	inactive	
OCC(F)(F)OC(F)(F)C(F)(F)OC(F)(F)CO	inactive	
Cc1ccc([N+](=O)[O-])cc1C	inactive	
CCN(CC)c1ccccc1	inactive	
O=[N+]([O-])c1ccccc1	inactive	
CCOC(=O)c1ccccc1C(=O)OCC	inactive	
CC(C)Nc1ccc(Nc2ccccc2)cc1		17.4 µM (active)
O=[N+]([O-])c1ccc(Cl)c(Cl)c1	inactive	

Target: human Retinoic Acid Receptor beta (RARb), RARB (gene 5915) (UniProt P10826)
Sequence (P10826 whole entry, looked up): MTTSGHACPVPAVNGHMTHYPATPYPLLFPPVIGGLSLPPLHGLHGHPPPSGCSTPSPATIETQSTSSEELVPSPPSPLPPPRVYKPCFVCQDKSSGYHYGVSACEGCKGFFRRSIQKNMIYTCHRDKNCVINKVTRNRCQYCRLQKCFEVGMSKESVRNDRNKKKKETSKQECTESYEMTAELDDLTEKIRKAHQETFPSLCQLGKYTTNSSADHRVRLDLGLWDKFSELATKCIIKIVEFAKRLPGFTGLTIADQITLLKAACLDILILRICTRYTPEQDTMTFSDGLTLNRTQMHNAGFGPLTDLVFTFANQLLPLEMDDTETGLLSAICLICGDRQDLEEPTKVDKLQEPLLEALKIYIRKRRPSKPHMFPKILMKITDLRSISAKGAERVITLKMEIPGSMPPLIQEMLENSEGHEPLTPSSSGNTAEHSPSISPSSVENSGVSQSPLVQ
Assay: ATG_RARb_TRANS: Attagene TRANS-FACTORIAL HepG2 Assay for human Retinoic Acid Receptor beta (AID 2283004)
Details: not given
In short: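 HepG2, transient MRTU transfection, NR–Gal4 chimera, 24 h treatment; RT-PCR plus CE fluorescence detection of reporter mRNA; gain of signal vs DMSO.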

Structure (SMILES)	outcome
CC(O)C#N (stereo unspecified)	inactive
N#Cc1ccc(O)cc1	inactive
Cn1[nH]nnc1=S	inactive
OCC(F)(F)OC(F)(F)C(F)(F)OC(F)(F)CO	inactive
CO/N=C(/C(=O)OC)c1ccccc1COc1ccccc1C	inactive
CCOC(=O)c1ccccc1C(=O)OCC	inactive
CC(C)Nc1ccc(Nc2ccccc2)cc1	inactive
FC(F)(F)c1ccc(Cl)cc1	inactive

Target: Retinoic acid receptor alpha (Homo sapiens) (UniProt P10276)
Sequence (P10276 whole entry, looked up): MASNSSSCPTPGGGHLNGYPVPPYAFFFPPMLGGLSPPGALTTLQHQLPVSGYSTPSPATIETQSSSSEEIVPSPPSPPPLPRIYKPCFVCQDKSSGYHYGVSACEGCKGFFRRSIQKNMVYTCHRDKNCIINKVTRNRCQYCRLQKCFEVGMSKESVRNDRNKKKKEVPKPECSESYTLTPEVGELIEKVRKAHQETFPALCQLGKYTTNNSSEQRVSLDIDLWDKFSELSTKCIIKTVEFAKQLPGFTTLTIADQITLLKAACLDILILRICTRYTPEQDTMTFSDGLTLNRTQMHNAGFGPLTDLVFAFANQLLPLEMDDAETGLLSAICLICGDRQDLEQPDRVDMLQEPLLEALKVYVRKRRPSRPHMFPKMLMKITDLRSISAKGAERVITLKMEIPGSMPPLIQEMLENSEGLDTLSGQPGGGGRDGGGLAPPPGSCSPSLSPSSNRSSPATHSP
Assay: ATG_RARa_TRANS: Attagene TRANS-FACTORIAL HepG2 Assay for human Retinoic Acid Receptor alpha (RARa) (AID 2283005)
Details: not given
In short: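 HepG2 transiently transfected with multiplex GAL4-UAS reporter units including a human RARa–GAL4 chimera; 24 h compound exposure. Reporter mRNA quantified by RT-PCR, 6-FAM labeling and capillary electrophoresis; gain of signal versus DMSO.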

Structure (SMILES)	outcome
CC1(C)CN=C(NN=C(/C=C/c2ccc(C(F)(F)F)cc2)/C=C/c2ccc(C(F)(F)F)cc2)NC1	inactive
Cn1[nH]nnc1=S	inactive
CO/N=C(/C(=O)OC)c1ccccc1COc1ccccc1C	inactive
Cc1ccc(C(=O)Cl)cc1	inactive
C=C(C)C(=O)OCC1CO1 (stereo unspecified)	inactive
O=[N+]([O-])c1ccccc1	inactive
CC(C)Nc1ccc(Nc2ccccc2)cc1	inactive
CCOP(=O)(O)C(N)=O	inactive
CC(=O)CCc1ccc2c(c1)OCO2	inactive

Read-out: not listed separately
Assay: BSK_3C_Proliferation: Cell Proliferation Assessment in the BioMAP Diversity Plus: 3C Assay (AID 2283006; active = hit-call score of the fitted dose curve at least 0.9, where 1 is the maximum; inactive = score below 0.9;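 for AC50: potency may reflect either rise or fall in cell number versus DMSO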)
Details: primary human endothelial cells (HUVEC)
In short: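 Subconfluent HUVEC (3C system) cultured with chemical; relative cell number read at 48 h by sulforhodamine B total-protein staining (0.1% SRB after 10% TCA fixation, 560 nm). Bidirectional fit relative to DMSO.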

Structure (SMILES)	outcome	AC50
CCCCN(CCCC)N=O	inactive	
N#Cc1cc([N+](=O)[O-])ccc1N	inactive	
OCC(F)(F)OC(F)(F)C(F)(F)OC(F)(F)CO	inactive	
Cc1ccc([N+](=O)[O-])cc1C	inactive	
CCN(CC)c1ccccc1	inactive	
O=[N+]([O-])c1ccccc1	inactive	
CCOC(=O)c1ccccc1C(=O)OCC	inactive	
CC(C)Nc1ccc(Nc2ccccc2)cc1		1.82 µM (active)
O=[N+]([O-])c1ccc(Cl)c(Cl)c1	inactive	

Target: Peroxisome proliferator-activated receptor gamma (Homo sapiens) (UniProt P37231)
Sequence (P37231 whole entry, looked up): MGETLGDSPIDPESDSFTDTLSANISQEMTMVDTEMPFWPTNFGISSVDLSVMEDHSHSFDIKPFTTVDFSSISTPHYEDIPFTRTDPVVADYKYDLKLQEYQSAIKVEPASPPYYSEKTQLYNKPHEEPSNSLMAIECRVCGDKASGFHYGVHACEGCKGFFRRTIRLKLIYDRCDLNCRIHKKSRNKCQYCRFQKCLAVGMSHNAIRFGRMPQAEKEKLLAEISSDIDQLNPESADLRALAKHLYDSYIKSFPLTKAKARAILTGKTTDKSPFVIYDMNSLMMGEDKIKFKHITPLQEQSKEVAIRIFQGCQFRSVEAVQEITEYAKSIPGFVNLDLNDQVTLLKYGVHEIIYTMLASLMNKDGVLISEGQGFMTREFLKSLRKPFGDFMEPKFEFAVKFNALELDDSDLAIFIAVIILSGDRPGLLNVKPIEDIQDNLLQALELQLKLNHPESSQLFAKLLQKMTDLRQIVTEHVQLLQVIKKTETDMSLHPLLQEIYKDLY
Assay: ATG_PPARg_TRANS: Attagene TRANS-FACTORIAL HepG2 Assay for human Peroxisome Proliferator-activated Receptor-gamma (PPARg) (AID 2283007)
Details: not given
In short: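 Transient transfection of HepG2 with GAL4-UAS-driven reporter units; chemical dosing 24 h; total RNA → oligo(dT) RT → PCR with reporter primers → 6-FAM primer extension → HpaI digest 2 h 37 C → capillary electrophoresis. Positive direction vs DMSO.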

Structure (SMILES)	outcome	AC50
CCN(CC)C1CCCCC1	inactive	
N#C/C=C/c1ccccc1		10.1 µM (active)
CC(O)C#N (stereo unspecified)	inactive	
CNC(=O)Oc1ccc(N(C)C)c(C)c1	inactive	
COC(N)=O	inactive	
O=NN1CCCC1	inactive	
O=C(CBr)OCc1ccccc1	inactive	
CCOC(=O)c1ccccc1N	inactive	
Nc1ccc(Sc2ccc(N)cc2)cc1		57.1 µM (active)
CC1=C(C(=O)Nc2ccccc2)S(=O)(=O)CCO1		1.9 µM (active)
CCCCN(CC)C(=O)SCCC	inactive	
O=S(=O)(c1ccc(O)cc1)c1ccc(O)cc1		22.4 µM (active)
N#Cc1cc([N+](=O)[O-])ccc1N	inactive	
CCCCOCC1CO1 (stereo unspecified)	inactive	
OCC(F)(F)OC(F)(F)C(F)(F)OC(F)(F)CO	inactive	
CC(C)(C)N(NC(=O)c1ccc(Cl)cc1)C(=O)c1ccccc1	inactive	
Cc1ccc(C(=O)Cl)cc1	inactive	
C=C(C)C(=O)OCC1CO1 (stereo unspecified)	inactive	
O=[N+]([O-])c1cc(Cl)ccc1Cl		16.1 µM (active)
Oc1ccc(I)cc1	inactive	
CC(=O)c1ccc(-c2ccccc2)cc1	inactive	
CC(C)Nc1ccc(Nc2ccccc2)cc1		23.9 µM (active)
C/C(=N\NC(=O)Nc1cc(F)cc(F)c1)c1ncccc1C(=O)O	inactive	
O=[N+]([O-])c1ccc(Cl)c(Cl)c1		16 µM (active)
CCOP(=O)(O)C(N)=O	inactive	
CC(=O)CCc1ccc2c(c1)OCO2	inactive	
FC(F)(F)c1ccc(Cl)cc1	inactive	
NNC(N)=S	inactive	
